For 7 compounds, growth results are on record in PubChem BioAssay (NCI).

Test systems include SK-MEL-2 melanoma; EKVX NSCLC; SN12C renal; UO-31 renal; TK-10 renal; ACHN renal; CAKI-1 renal; A498 renal; CCRF-CEM leukemia; MOLT-4 leukemia; SR leukemia; RPMI-8226 leukemia; OVCAR-8 ovarian; OVCAR-5 ovarian; OVCAR-4 ovarian; SK-OV-3 ovarian; IGROV1 ovarian; OVCAR-3 ovarian; HS 578T breast; NCI/ADR-RES ovarian.
Test in all cases: NCI-60 one-dose screen, 48 h (100 = growth as untreated, 0 = no growth, -100 = all killed)
What all share (conditions): 10 µM unless noted

This is part of a sample that, as a whole, favours compounds with a hit. Of some 83,000 tested, about 20% had one in any assay.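 Each cell line was grown in a 96-well plate and treated with one concentration of compound for 48 hours. Values below 10 were considered active.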 Unmarked numbers belong to inactive results. Activity calls are given as the source filed them.

Consider `NC(=O)c1cc(I)ccc1NC(=O)/C=C/c1ccccc1Cl`, for which the growth with SK-MEL-2 melanoma was 75.1%; in the test with EKVX NSCLC it was 28%; in the test with SN12C renal, 40.7%; in the test with UO-31 renal, 30.6%; in the test with TK-10 renal it was 62.3%; in the test with ACHN renal, 56.2%. Besides, the growth with CAKI-1 renal was 13%; in the test with A498 renal, 62.4%; in the test on CCRF-CEM leukemia it was -19.6% (active); with MOLT-4 leukemia, 10.4%; with SR leukemia, -30.4% (active); in the test with RPMI-8226 leukemia it was -11.5% (active). Further, the growth in the test on OVCAR-8 ovarian is 31.3%; in the test on OVCAR-5 ovarian it was 38.2%; in the test with OVCAR-4 ovarian, 9.92% (active); in the test on SK-OV-3 ovarian, 4.87% (active); in the test on IGROV1 ovarian, 77.5%; with OVCAR-3 ovarian, -40.8% (active). Moreover, the results for the growth in the test with HS 578T breast and in the test with NCI/ADR-RES ovarian were -17.6% (active) and 8.88% (active), respectively.
In the case of `CC(O)CN1CC(O)=C(c2nc3ccccc3s2)C1=N` (stereo not given), the growth was 95.1% with SK-MEL-2 melanoma; 108% with EKVX NSCLC; 103% in the test on SN12C renal; 90.3% with UO-31 renal; 131% with TK-10 renal; 228% in the test with ACHN renal. Besides, the growth is 101% with CAKI-1 renal; 116% in the test with A498 renal; 97.4% in the test with CCRF-CEM leukemia; 103% with MOLT-4 leukemia; 93.1% in the test on SR leukemia; 101% in the test with RPMI-8226 leukemia. For the same compound, the growth in the test on OVCAR-8 ovarian is 116%; with OVCAR-5 ovarian it was 93.9%; in the test with OVCAR-4 ovarian, 106%; in the test on SK-OV-3 ovarian, 113%; in the test on IGROV1 ovarian it was 99%; in the test on OVCAR-3 ovarian, 117%. For the same compound, the growth was 104% in the test on HS 578T breast and 85.1% in the test with NCI/ADR-RES ovarian.
Turning to `COc1ccc(-c2n[nH]nc2-c2csc3ccccc23)cc1OC`, the growth in the test on SK-MEL-2 melanoma was 15%; in the test with EKVX NSCLC, 45.8%; in the test on SN12C renal, 34%; in the test on UO-31 renal, 35.1%; in the test on TK-10 renal, 53.2%; in the test with ACHN renal, 37.7%. Further, the growth in the test with CAKI-1 renal was 23.2%; in the test with A498 renal, 1.02% (active); in the test on CCRF-CEM leukemia it was 22.8%; in the test on MOLT-4 leukemia, 11%; in the test on SR leukemia, 21.3%; in the test on RPMI-8226 leukemia, 34.8%. The growth with OVCAR-8 ovarian is 36.9%; in the test on OVCAR-5 ovarian, 66.2%; in the test on OVCAR-4 ovarian, 49%; in the test with SK-OV-3 ovarian it was 14.2%; in the test on IGROV1 ovarian, 48.8%; in the test with OVCAR-3 ovarian it was 11.9%. In addition, the growth is 6.17% (active) with HS 578T breast and 13.5% in the test on NCI/ADR-RES ovarian.
`Cn1cc(C(=O)c2nc(-c3c[nH]c4ccc(F)cc34)no2)c2cc(F)ccc21`: the growth is 98.1% with SK-MEL-2 melanoma; 89.8% in the test on EKVX NSCLC; 95.1% in the test with SN12C renal; 69.5% with UO-31 renal; 113% in the test on TK-10 renal; 96.1% in the test on ACHN renal. Further, the growth with CAKI-1 renal is 82.5%; in the test with A498 renal it was 112%; with CCRF-CEM leukemia, 91.7%; in the test with MOLT-4 leukemia it was 95.2%; in the test on SR leukemia it was 48.1%; in the test on RPMI-8226 leukemia, 98.8%. Also, the growth in the test with OVCAR-8 ovarian is 95.9%; in the test with OVCAR-5 ovarian, 95.5%; in the test on OVCAR-4 ovarian, 97.5%; in the test on SK-OV-3 ovarian, 83.6%; in the test on IGROV1 ovarian it was 66.8%; in the test on OVCAR-3 ovarian it was 97.4%. The figures for the growth with HS 578T breast and in the test with NCI/ADR-RES ovarian were 91.3% and 84%, respectively.
In the case of `C#CC(F)(F)[C@]1(O)CC[C@H]2[C@@H]3CCC4=CC(=O)CCC4=C3[C@@H](c3ccc(C(C)=O)cc3)C[C@@]21C`, the growth is 99.4% with SK-MEL-2 melanoma; -60.6% (active) with EKVX NSCLC; 89.3% in the test with SN12C renal; -75% (active) with UO-31 renal; 114% with TK-10 renal; 87.8% with ACHN renal. Besides, the growth in the test on CAKI-1 renal is -31.9% (active); in the test on A498 renal, 79%; in the test on CCRF-CEM leukemia, -55.5% (active); with MOLT-4 leukemia it was 35.6%; in the test with SR leukemia, 7.36% (active); in the test on RPMI-8226 leukemia it was 2% (active). For the same compound, the growth in the test on OVCAR-8 ovarian is 90%; in the test on OVCAR-5 ovarian, 84.4%; in the test on OVCAR-4 ovarian, 76.2%; with SK-OV-3 ovarian, 52.8%; in the test on IGROV1 ovarian, -34.3% (active); with OVCAR-3 ovarian, 9.4% (active). The growth in the test with HS 578T breast was 76.5%; in the test on NCI/ADR-RES ovarian it was 82.7%.
On to `O=C(Nc1ccc(Cl)cc1)c1cc2cc(F)ccc2cc1O`, for which the growth in the test on SK-MEL-2 melanoma is 6.39% (active); in the test with EKVX NSCLC, 17%; in the test on SN12C renal, 7.85% (active); in the test on UO-31 renal, 12.6%; in the test with TK-10 renal, 17.7%; in the test on ACHN renal, 3.91% (active). The growth with CAKI-1 renal was 12%; in the test on A498 renal, -43.4% (active); with CCRF-CEM leukemia, 15.6%; with MOLT-4 leukemia, 7.89% (active); in the test with SR leukemia, 4.79% (active); in the test with RPMI-8226 leukemia it was -8.91% (active). For the same compound, the growth in the test with OVCAR-8 ovarian is 8.21% (active); in the test on OVCAR-5 ovarian it was 29.9%; in the test on OVCAR-4 ovarian, 26.4%; in the test on SK-OV-3 ovarian, -18.7% (active); in the test on IGROV1 ovarian, 42.5%; in the test with OVCAR-3 ovarian it was 23%. Also, the growth in the test on HS 578T breast is 18.6%; in the test with NCI/ADR-RES ovarian, 4.6% (active).
As to `O=C1Nc2c(ccc(Cl)c2Cl)/C1=C\c1cc(C(F)(F)F)cc(C(F)(F)F)c1`, the growth in the test on SK-MEL-2 melanoma is 38.4%; in the test on EKVX NSCLC, 26.9%; in the test with SN12C renal, 14.2%; with UO-31 renal it was 16.6%; in the test on TK-10 renal, 26%; in the test with ACHN renal it was 8.13% (active). For the same compound, the growth with CAKI-1 renal is 8.62% (active); in the test with A498 renal, -23.7% (active); in the test on CCRF-CEM leukemia, 30.8%; in the test on MOLT-4 leukemia it was -14.2% (active); with SR leukemia, -41.1% (active); in the test with RPMI-8226 leukemia, 25.6%. Further, the growth in the test on OVCAR-8 ovarian is 27.1%; with OVCAR-5 ovarian, -28.8% (active); in the test on OVCAR-4 ovarian it was 9.67% (active); in the test with SK-OV-3 ovarian it was 59.9%; in the test on IGROV1 ovarian, 3.13% (active); in the test with OVCAR-3 ovarian, -34.2% (active). The values for the growth in the test with HS 578T breast and in the test with NCI/ADR-RES ovarian were -37.6% (active) and 8.35% (active), respectively.
